Source: PubChem BioAssay (NCI)
The panel holds about 83,000 compounds, 20% with a hit somewhere; the sample as a whole holds those more often.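 The test compound was applied at a single concentration to cells in 96-well plates for 48 hours, and percent growth was recorded.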 Calls of active or inactive are those of the source. How the source made its calls: active means growth percent below 10; inactive means the rest.

What follows are compounds tested on HL-60(TB) leukemia (assay: NCI-60 one-dose screen, 48 h (100 = growth as untreated, 0 = no growth, -100 = all killed)). Details: 10 µM unless noted.

Question: `Cc1ccc(S(=O)(=O)Nc2c(Br)cc(Br)cc2C(N)=O)cc1` was tested. Which growth did it give?
Answer: Its growth is 83% (inactive).

Question: How did the growth turn out when `Brc1ccccc1Cn1c(-c2cncs2)nc2ccccc21` was run?
Answer: Its growth is 79.1% (inactive).

Question: For `Clc1cc(Cl)c(Cl)c(-c2nnc(SCc3ccncc3Br)o2)c1`, which growth is on record?
Answer: The growth was 88.8% (inactive).

Question: How did the growth turn out when `Cc1nn(-c2nc3ccccc3[nH]2)c2c1C(c1ccc(O)cc1)CC(=O)N2` (stereo not given) was run?
Answer: The growth was 82.1% (inactive).

Question: With `CN1C2C=CC(=O)C1C1C(=O)N(c3ccccc3)C(=O)C12` (stereo not given) as the compound, how does the growth read?
Answer: The growth was 55.7% (inactive).

Question: `CCCCCCCN(CCCCCCC)C(=N)c1ccnc2ccccc12` was tested. Which growth did it give?
Answer: Its growth is -64.4% (active).

Question: `CC1(C)C(N)=Nc2cc(OCCCN3Cc4ccc(OCCc5cn(CC(=O)N6CCC(CCN7CCCC7)CC6)nn5)cc4C3)c(OCC3CC3)cc21` was tested. Which growth did it give?
Answer: The growth was 97.3% (inactive).

Question: How did the growth turn out when `O=C(O)c1c([N+](=O)[O-])cnc2ccccc12` was run?
Answer: Its growth is 92.4% (inactive).

Question: With `CCc1oc2ccccc2c1C(=O)c1cc(Br)c(O)c(Br)c1` as the compound, how does the growth read?
Answer: Its growth is 53% (inactive).

Question: With `O=C(Nc1cc([N+](=O)[O-])c2[nH]c(=O)c3ccccc3c2c1)C(F)(F)F` as the compound, how does the growth read?
Answer: Its growth is 94.4% (inactive).

Question: For `CCOS(=O)(=O)c1c(C(C)C)cc(C(C)C)cc1C(C)C`, which growth is on record?
Answer: The growth was 89% (inactive).

Question: With `S=c1[nH]nc2ccccn12` as the compound, how does the growth read?
Answer: Its growth is 59.3% (inactive).

Question: For `COC(OC)c1ccccc1`, which growth is on record?
Answer: Its growth is 77.6% (inactive).

Question: How did the growth turn out when `O=C(Nc1nc(-c2ccccc2Cl)cs1)c1cc(-c2ccc(Br)cc2)nc2ccccc12` was run?
Answer: Its growth is 37.2% (inactive).

Question: With `CC(C)c1ccc(/C=N/Nc2nc3ccccc3s2)cc1` as the compound, how does the growth read?
Answer: Its growth is 98% (inactive).

Question: `Cc1cc(Nc2nc(C(=O)Nc3ccccc3)nc3ccccc23)n[nH]1` was tested. Which growth did it give?
Answer: The growth was 63.5% (inactive).

Question: Which growth does the source give for `CC1SC(c2c(Cl)cccc2Cl)N(NC(=O)c2[nH]c3ccc(F)cc3c2-c2ccccc2)C1=O` (stereo not given) here?
Answer: The growth was 103% (inactive).

Question: With `O=[N+]([O-])c1ccc([I+]c2ccccc2)cc1` as the compound, how does the growth read?
Answer: The growth was 21.5% (inactive).

Question: With `Nc1cc2c(cc1Br)[nH]c(=O)c1ccccc12` as the compound, how does the growth read?
Answer: Its growth is 91% (inactive).

Question: How did the growth turn out when `O=C(/C=C/c1sc(Cl)nc1Cl)c1ccccc1` was run?
Answer: Its growth is 42.2% (inactive).

Question: How did the growth turn out when `Nc1ccc(N=Nc2ccccc2)cc1[N+](=O)[O-]` was run?
Answer: Its growth is 97.1% (inactive).

Question: For `O=C(Cc1ccc(/C=C/C(=O)c2ncc[nH]2)cc1)Nc1ccc(Br)cc1`, which growth is on record?
Answer: The growth was 0.0282% (active).

Question: Which growth does the source give for `CC(C)(C#N)c1cc(C(=O)Nc2cc(Nc3ncccc3-c3ncnc4nc[nH]c34)ccc2F)cc(C(F)(F)F)c1` here?
Answer: The growth was 35.3% (inactive).

Question: Which growth does the source give for `O=C1c2ccccc2-c2c1c1cccnc1c(=O)n2C[C@H](O)CO` here?
Answer: The growth was 48.8% (inactive).

Question: How did the growth turn out when `N#Cc1c(-c2ccccc2)cc(-c2ccccc2)n(CCCCCCC(=O)O)c1=O` was run?
Answer: Its growth is 105% (inactive).

Question: Which growth does the source give for `Nc1ncnc2c1c(-c1ccc(Oc3ccccc3)cc1)nn2CC1SSCC1O` (stereo not given) here?
Answer: Its growth is -25.9% (active).

Question: Which growth does the source give for `Cc1ccc(-c2c3c(N)nc(-c4ccncc4)nc3nc3c2c(C)nn3-c2ccccc2)cc1` here?
Answer: The growth was 97% (inactive).

Question: `COc1ccccc1CNCCCN1C(=O)c2ccc3c4c(ccc(c24)C1=O)C(=O)N(CCCOCCCCOCCCN)C3=O` was tested. Which growth did it give?
Answer: Its growth is -50.2% (active).

Question: How did the growth turn out when `O=CN/N=C/c1ccc(Cl)c([N+](=O)[O-])c1` was run?
Answer: Its growth is 11.1% (inactive).

Question: `COc1cc(C(=O)c2cnc(-c3c[nH]c4cccc(C)c34)[nH]2)cc(OC)c1OC` was tested. Which growth did it give?
Answer: Its growth is -14.9% (active).

Question: Which growth does the source give for `C/C(=N\O)c1ccc(NC(=O)CSc2nnc(-c3cc(-c4ccc(S(N)(=O)=O)cc4)nc4ccccc34)n2-c2ccccc2)cc1` here?
Answer: The growth was 24.1% (inactive).

Question: `CCCCOc1nc2ccc(Cl)cc2cc1/C=C/C(=O)/C=C/c1ccc(Cl)cc1` was tested. Which growth did it give?
Answer: The growth was 61.2% (inactive).

Question: `C=C1SC(=Nc2c(C)cccc2C)N(c2nc(Cl)nc(Cl)n2)C12CCCCC2` was tested. Which growth did it give?
Answer: The growth was 100% (inactive).

Question: `CCCn1c(N)c(C(=O)CNc2ccc(I)cc2)c(=O)[nH]c1=O` was tested. Which growth did it give?
Answer: The growth was -5.9% (active).

Question: For `O=C(CCN1CCCC1)c1ccc([N+](=O)[O-])cc1`, which growth is on record?
Answer: The growth was -21.1% (active).

Question: `Nc1ccn(C2CC(O)C(CO)O2)c(=O)n1` (stereo not given) was tested. Which growth did it give?
Answer: The growth was 86.1% (inactive).

Question: With `Cc1ccc(C2CC(c3nc(-c4ccc(Cl)cc4)oc3C)=NN2C(=O)c2ccncc2)cc1` (stereo not given) as the compound, how does the growth read?
Answer: Its growth is 97.7% (inactive).

Question: `COc1ccc(OC)c(/C=C2\Oc3cc(OCCCN4CCCC4)ccc3C2=O)c1` was tested. Which growth did it give?
Answer: The growth was 87.5% (inactive).

Question: Which growth does the source give for `Cc1ccc(/C=C/C(=O)c2cccc(OCCCOc3cccc(C(=O)/C=C/c4ccc(C)cc4)c3)c2)cc1` here?
Answer: Its growth is 57.6% (inactive).

Question: For `CC/C=C\C[C@@H](O)C/C=C1/C(=O)C=C[C@H]1C/C=C\CCCC(=O)OC`, which growth is on record?
Answer: The growth was -15.6% (active).
